Mcl1-Noxa inh – Mcl-1/Noxa binding inhibitors, primary screen, biochemical, TR-FRET, 1536-well; TR-FRET Mcl-1/Noxa peptide binding, 2 h; inhibition, % at 21.7 µM; 1.5% of 220,000 active;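 active = compounds that cut the protein-peptide binding signal by more than 50% relative to plate controls in a single-dose test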;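 also: His-tagged Mcl-1 with rhodamine Noxa BH3 peptide and terbium anti-His antibody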
Target sequence (Q07820 whole entry, looked up): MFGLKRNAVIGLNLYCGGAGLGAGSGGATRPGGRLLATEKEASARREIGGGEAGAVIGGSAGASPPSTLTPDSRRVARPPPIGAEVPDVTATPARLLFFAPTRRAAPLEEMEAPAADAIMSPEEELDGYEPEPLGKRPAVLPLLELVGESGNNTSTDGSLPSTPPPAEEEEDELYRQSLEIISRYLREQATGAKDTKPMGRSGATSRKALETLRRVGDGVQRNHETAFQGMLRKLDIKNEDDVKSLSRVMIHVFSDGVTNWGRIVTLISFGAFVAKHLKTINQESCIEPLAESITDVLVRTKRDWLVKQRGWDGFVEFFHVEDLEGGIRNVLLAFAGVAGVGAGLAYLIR
L929 necroptosis – inhibitors of zVAD-triggered necroptosis, primary screen, L929 cells. L929 zVAD necroptosis rescue, ATP luminescence, 24 h; with zVAD 60 µM. viability rescue, % at 10 µM. 0.38% of 220,000 active. AID 1377, 2008;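 active = activation, scaled between plate controls, above about 75%, limit read from the data; inactive = activation under that limit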
Calpain2 inh – inhibitors of pig calpain II, primary screen, biochemical, fluorogenic peptide substrate, 1536-well | inhibition, % at 16 µM | 0.37% of 220,000 active | purified calpain II, 30 min;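 active = inhibition above about 50%, limit read from the data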
Mcl-1 Bim block – inhibitors of Bim peptide binding to Mcl-1, primary screen, biochemical, bead-based flow cytometry, multiplex; Induced myeloid leukemia cell differentiation protein Mcl-1 (Homo sapiens), Q07820; Bim peptide-Mcl-1 binding; inhibition, % at 10 µM; 0.1% of 190,000 active; AID 1009, 2008; in the data active = inhibition above about 40%
Mcl1 Bid PPI – Mcl-1/Bid binding inhibitors, primary screen, biochemical, TR-FRET, 1536-well; Induced myeloid leukemia cell differentiation protein Mcl-1 (Homo sapiens), Q07820; inhibition, % at 21.7 µM; 0.97% of 220,000 active; TR-FRET Mcl-1/Bid-Dy647 peptide binding;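 active = compounds that cut the binding signal by more than half at the single screening dose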;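 also: His-tagged Mcl-1 with europium anti-His antibody binding Bid BH3 peptide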
TNF death inh – inhibitors of TNF-alpha triggered necroptosis, primary screen, cell-based, Jurkat FADD-/-, single concentration; Jurkat FADD-/- TNF necroptosis rescue, ATP luminescence, 24 h; 0 = TNF only, 100 = no-TNF cells; activation (protection from cell death), % at 10 µM; 0.068% of 220,000 active;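 active = activation, meaning protection from cell death, of at least 50% relative to plate controls; inactive = activation below 50%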;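 also: necroptosis triggered by 40 ng/mL TNF-alpha added together with compound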
Of the large screens only hits and unclear results are named; the others gave an inactive call. This is a sample that favours compounds with a hit; in the whole collection about 2.8% have one here.

O=C(O)c1ccccc1/C=N/NC(=O)c1cc(-c2ccco2)nc2ccccc12	Mcl1-Noxa inh 99.2 (no result: Mcl-1 Bim block)
N#Cc1c(-c2ccccc2F)cc(C2CC2)nc1SCC(=O)c1cccs1	none
CC1=C(C(=O)Nc2ccc(Cl)cc2)C(c2ccncc2)C(C#N)=C(SCC(N)=O)N1 (centres undefined)	none
Clc1ccc(N=C2SCCS2)cc1	none (no result: Mcl-1 Bim block)
O=C(NCc1ccco1)c1sc(=S)n2c1[nH]c(=O)c1ccccc12	Mcl1-Noxa inh 73
O=C1CCCC2(O)C1C(c1cccc(Br)c1)NC(=O)N2Cc1ccccc1 (centres undefined)	Mcl-1 Bim block 41
Cc1ccc(-c2nc3s/c(=C\c4ccco4)c(=O)n3n2)cc1	Mcl1-Noxa inh 52
COc1cc2c3c(c1)c(C1=NC(=S)NC1=O)c(O)n3C(C)(C)C=C2C	none
COCCCN=Cc1c(-c2ccccc2)[nH]n(-c2nc3ccccc3s2)c1=O	none (no result: Mcl-1 Bim block)
COc1ccc(C2=NN(c3nc(-c4ccccc4)c(CC(=O)O)s3)C(c3ccco3)C2)cc1 (centres undefined)	Mcl1-Noxa inh 85
Nc1nnc(CC(=O)N/N=C/c2cccc([N+](=O)[O-])c2)s1	none
CC1(c2ccccc2)CC(C)(C)n2c(O)c(C3=NC(=S)NC3=O)c3cccc1c32 (centres undefined)	Mcl1-Noxa inh 60 (no result: Mcl-1 Bim block)
COc1cccc(C(=O)N2CCN(C3CCN(Cc4ccccc4)CC3)CC2)c1	none
CC(=O)c1ccc(NC(=S)NC(=O)c2c(Cl)c(C)nn2C)cc1	none
COC(=O)CCC(=O)OC1(C)C(=O)C=C2C=C3CCCN3C=C2C1=O (centres undefined)	Mcl1-Noxa inh 53.6 (no result: Mcl-1 Bim block)
Cc1c(NC(=O)COC(=O)c2c3c(nc4ccccc24)CCCC3)c(=O)n(-c2ccccc2)n1C	none
CCN(CC)C(=O)Cn1ccc(NC(C)=O)nc1=O	none (no result: Mcl-1 Bim block)
CCC(Sc1nc2c(c(=O)n1CC)SC(C)C2)C(=O)OC (centres undefined)	none
O=C(NCc1ccc(Cl)cc1)c1cnn2ccccc12	none
Cc1cc2cc(CNC(=O)c3ccc(Br)o3)ccc2n1C	Mcl1-Noxa inh 59.1 (no result: Mcl-1 Bim block)
Cc1ccc(-c2noc(CCC(=O)N(C)c3ccccc3C)n2)cc1	none
O=C1C(Cl)=C(N2CCC(C(=O)O)CC2)C(=O)c2ccccc21	Mcl1-Noxa inh 52 (no result: Mcl-1 Bim block)
COc1ccc(CCNC(=O)c2ccc(CNS(=O)(=O)c3cccc(Cl)c3)cc2)cc1OC	none
O=C(O)CC(NC(=O)Cc1ccc([N+](=O)[O-])cc1)c1ccc2c(c1)OCO2 (centres undefined)	none
CCN(CC)C(=O)CC(c1cc(OC)c(OC)c(OC)c1)c1c(OC)cc(OC)c2c(-c3ccccc3)cc(=O)oc12 (centres undefined)	Mcl1-Noxa inh 96 (no result: Mcl-1 Bim block)
COc1ccc(CCNC(=O)c2ccc(CNS(=O)(=O)c3ccc(C(C)(C)C)cc3)cc2)cc1OC	Mcl1 Bid PPI 97.4
Cc1ccc2cccc(S(=O)(=O)N3CCCc4ccccc43)c2n1	none
COC(=O)c1cc(Nc2cc(C)c3c(O)cccc3n2)cc(C(=O)OC)c1	Mcl1-Noxa inh 56 (no result: Mcl-1 Bim block)
CC(=O)Nc1ccc(OC(F)(F)C(F)C(F)(F)F)c(NC(C)=O)c1 (centres undefined)	none
Cc1ccc2[nH]c(=O)c(COC(=O)c3cccs3)cc2c1	none
Cc1cc(N/N=C/c2ccc(O)c(C)c2O)nc(-c2ccccc2O)n1	Mcl1-Noxa inh 89, Mcl1 Bid PPI 75
COc1cnn(-c2ccccc2)c(=O)c1SCc1ccc(Cl)cc1Cl	Mcl1-Noxa inh 85
Cc1nc2ccccc2n1C(=O)N(C)C	none
CCCCNC(=O)c1ccc(NC(=O)C2CCCO2)cc1 (centres undefined)	none
COc1ccc(C(=O)Nc2ccc(NS(=O)(=O)c3ccccc3)cc2)cc1OC	none (no result: Mcl-1 Bim block)
CCOc1ccc(NC(=S)NNc2ccnc3cc(Cl)ccc23)cc1	none
Cc1ccc(N2C(=O)CC(Cn3nc(C)cc3C)C2=O)cc1 (centres undefined)	Mcl1 Bid PPI 91
COc1ccc(-c2cc3ccccc3oc2=O)cc1NC(=O)c1ccc(Br)o1	Mcl1 Bid PPI 60
CCn1c(N)c(C(=O)NCC2CCCO2)sc1=S (centres undefined)	none
Cc1ccc2[nH]c3c(c2c1)CCN1C(=O)OC(C)(C)C31C (centres undefined)	Mcl1-Noxa inh 68
Cc1scc(C(=O)NNC(=O)CCC(=O)O)c1C	none
O=C(OCC(=O)N1CCN(C(=O)c2ccco2)CC1)c1cn(-c2ccccc2)nc1-c1ccccc1	L929 necroptosis 79
CCN(CC)c1cc(C)c2cc(NC(=O)c3ccc(Br)o3)ccc2n1	Mcl1-Noxa inh 60
O=C(c1cc2c(s1)CCCC2)N1CCN(S(=O)(=O)c2ccccc2C(F)(F)F)CC1	none
C/C(=N\NC(=S)NC1CCCCC1)c1ccc(OC(F)F)cc1OC(F)F	Calpain2 inh 53.9
CSc1cccc(NC(=O)CSc2ccc(Cl)cc2)c1	Calpain2 inh 51.3
Cc1ccccc1NCC(=O)N/N=C/C(Br)=C/c1ccccc1	Mcl1 Bid PPI 90
CC1(OC(=O)c2ccc(Cl)nc2)C(=O)C=C2C=C3CCCN3C=C2C1=O (centres undefined)	Mcl1-Noxa inh 58.7 (no result: Mcl-1 Bim block)
CC(Nc1nc(-c2ccc3c(c2)NC(=O)CO3)cs1)c1ccccc1 (centres undefined)	TNF death inh 82.6
CCCCN(CCCC)CCn1cnc2c([nH]c3ccc(OC)cc32)c1=O	Mcl1-Noxa inh 55.2
COc1ccc(-n2c(=O)/c(=C\c3cccs3)s/c2=C(/C#N)C(=O)N2CCN(C)CC2)cc1	none
COc1ccc(C(C)=O)c2c(O)cccc12	Calpain2 inh 68
O=C(O)c1ccc2c(=O)[nH]c(CCl)nc2c1	none
O=C(O)c1cc(O)c2c(c1)C(=O)c1cccc(O)c1C2=O	Mcl1-Noxa inh 61
O=C(CSc1ccc(-c2ccco2)nn1)c1ccccc1	Mcl1-Noxa inh 59
Cc1oc2c(c1C(=O)Nc1cccc3ccccc13)CCCC2	Calpain2 inh 58.3
COc1ccc(C2CC(c3c(-c4ccccc4)c4cc(Cl)ccc4[nH]c3=O)=NN2S(C)(=O)=O)cc1OC (centres undefined)	Mcl1 Bid PPI 59
C[C@H](NC(=O)c1nc[nH]c1C(=O)NC1CCN(C(=O)OC(C)(C)C)CC1)C(=O)OCc1ccccc1	none
Cc1ccccc1OCCCCCn1ccnc1	none
Cc1c(C(=O)O)sc2nc(CSc3ncc(C(F)(F)F)cc3Cl)[nH]c(=O)c12	none (no result: Mcl-1 Bim block)
O=C(CN1CCOCC1)N/N=C/c1ccc(-c2cccc(Cl)c2Cl)o1	none (no result: Mcl-1 Bim block)
CC(C)(C)c1c(Cl)c(O)c(-c2ccccc2)c(=O)n1-c1ccccc1	Mcl1 Bid PPI 86
